# Reference: PubChem BioAssay
# Potency and affinity values are given separately. Calls of active or inactive are those of the source.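 Rule for the calls: active = a fitted half-maximal concentration no higher than twice the top valid tested dose, with signal falling as cells die; inconclusive = flat curve between -70% and -30%, or poor fit; inactive = the rest, including signal rising instead of falling.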
# Assay: HeLa cell cytotoxicity, dose response, cytotoxicity control, ATP luminescence, cherry-pick samples (AID 687004)
# Details: HeLa viability, ATP luminescence (CellTiter-Glo), 48 h; series mostly up to 26 µM
row,Structure (SMILES),outcome
1,Cc1ccccc1S(=O)(=O)N[C@H]1CC[C@H](CCNS(=O)(=O)c2cccc(F)c2)O[C@H]1CO,inactive
2,CNC(=O)C[C@@H]1CC[C@@H]2[C@H](COC[C@@H](O)CN2C(=O)Nc2ccc3c(c2)OCO3)O1,inactive
3,O=C(CN(c1ccccc1)S(=O)(=O)c1ccc(F)cc1)NC1CCS(=O)(=O)C1 (centres undefined),inactive
4,C[C@@H]1CN([C@H](C)CO)C(=O)c2cc(-c3cccc(F)c3)cnc2O[C@H]1CN(C)Cc1ccccc1,inactive
5,O=C1CCC(C(=O)Nc2ccc(Cl)cc2)N1 (centres undefined),inactive
6,C[C@@H]1CN([C@@H](C)CO)C(=O)c2cccc(NS(=O)(=O)c3ccc(F)cc3)c2O[C@H]1CN(C)S(=O)(=O)c1ccc(Cl)cc1,inactive
7,CCC(C)(C(=O)NC1CCCCC1)N(C(=O)C1CCC(=O)N1)c1ccccc1 (centres undefined),inactive
8,C[C@@H](NC(=O)C[C@H]1CC[C@@H](NC(=O)Cc2ccccn2)[C@@H](CO)O1)c1ccccc1,inactive
9,CCNC(=O)Nc1ccc2c(c1)C(=O)N(C)[C@H]1CC[C@H](CC(=O)N[C@@H](C)c3ccccc3)O[C@H]1CO2,inactive
10,CN1CCN(C(=O)C[C@@H]2CC[C@H]3[C@@H](COC[C@H](O)CN3C(=O)Cc3ccccc3)O2)CC1,inactive
11,O=C(Cc1ccccc1)N[C@H]1C=C[C@@H](CC(=O)N2CCOCC2)O[C@H]1CO,inactive
12,CNC[C@H]1OCCCC[C@H](C)Oc2ccc(NC(=O)CCCN(C)C)cc2C(=O)N([C@H](C)CO)C[C@@H]1C,inactive
13,CN1[C@@H]2c3ccc(-c4cccnc4)c(=O)n3C[C@@H]2[C@@H](CO)[C@@H]1C(=O)N1CCc2ccccc2C1,inactive
14,C[C@@H]1CCCCO[C@H](CN(C)C(=O)c2ccccc2)[C@@H](C)CN([C@@H](C)CO)C(=O)c2cc(NC(=O)c3ccccc3)ccc2O1,inactive
